# GALR2 antag: GALR2 (human) receptor antagonism. O43603. GALR2-expressing cells, antagonist mode. inhibition, % at 4 µM. hit rate 0.39% among 140,000. AID 828; in the data active = inhibition above about 27%;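 also: cells stimulated with galanin 1-16 at roughly its EC80; 0% = agonist challenge control and 100% = basal control without agonist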
# S1P4 agonist: human S1P4 receptor agonism | O95977 | S1P4-expressing cell line, agonist reporter assay | activation, % at 4.98 µM | hit rate 0.35% among 220,000; in the data active = activation above about 11%;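 also: 0% = DMSO vehicle and 100% = reference agonist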
# S1P3 antag: S1P3 (human) receptor antagonism; Q99500; CHO S1P3 NFAT-BLA reporter, FRET fluorescence, antagonist mode; inhibition, % at 4.98 µM; hit rate 0.27% among 170,000;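 active = inhibition above the plate cutoff, the mean inhibition of test wells on that plate plus 3 SD, cut at about 28% in these data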;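 also: cells challenged with S1P at its EC80 of 0.8 µM; blue over green emission ratio from cleaved BLA substrate after 4 h stimulation; 0% = S1P-stimulated wells and 100% = unstimulated DMSO-only wells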
# Target sequence (Q99500 whole entry, looked up): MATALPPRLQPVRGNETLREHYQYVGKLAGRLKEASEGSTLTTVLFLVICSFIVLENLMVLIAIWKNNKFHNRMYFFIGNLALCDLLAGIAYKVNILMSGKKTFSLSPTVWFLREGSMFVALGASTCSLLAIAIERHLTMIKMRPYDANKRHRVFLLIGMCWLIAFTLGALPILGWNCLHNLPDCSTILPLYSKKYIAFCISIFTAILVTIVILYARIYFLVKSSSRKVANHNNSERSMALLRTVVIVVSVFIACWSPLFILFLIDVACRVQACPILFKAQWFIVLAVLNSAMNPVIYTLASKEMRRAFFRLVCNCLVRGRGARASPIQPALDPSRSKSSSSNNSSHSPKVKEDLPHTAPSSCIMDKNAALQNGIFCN
# GALR2 agonist: agonists of human galanin receptor 2 (GALR2); GALR2-expressing cells, agonist activation read-out; activation, % (test concentration not listed); hit rate 0.48% among 140,000; AID 803; in the data active = activation above about 5%, passing the limit was not always enough;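 also: 0% = vehicle buffer wells and 100% = reference agonist at full effect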
# S1P4 antag: antagonists of human S1P4 receptor; inhibition, % at 4.98 µM; O95977; AID 1510; S1P4-expressing cells, antagonist mode, reporter read-out; hit rate 0.26% among 220,000; in the data active = inhibition above about 29%;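 also: 0% = wells stimulated with agonist and 100% = vehicle wells without agonist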
# Numbers without * were called inactive; x = no result shown. Compounds with a hit are over-represented: about 1.3% of the library has one in this group of screens.
SMILES,GALR2 antag,S1P4 agonist,S1P3 antag,GALR2 agonist,S1P4 antag
O=C1C2CCCN2C(c2cccc(F)c2)N1c1cccc(Cl)c1 (stereo not drawn),5.6,0.7,68.1*,-1.9,-10.8
Cc1ccc(NC(=O)CCn2c(=O)oc3ccccc32)cc1,-8.9,0.6,-4.6,-3.2,-3.6
CC(=O)Nc1ccc(-c2nnc(SCC(=O)c3ccc4c(c3)Cc3ccccc3-4)n2C)cc1,-31.2,0.6,x,4.9*,-42.0
CCOCCSc1nc2c(c(-c3cccs3)c1C#N)CC/C2=C/c1cccs1,-2.9,3.9,-12.2,5.1*,3.2
Cc1ccc(NC(=O)CCn2c(=O)[nH]c3ccsc3c2=O)cc1,x,1.5,3.0,x,-10.5
CC1Cc2ccccc2N1C(=O)Cn1c(=O)oc2cc(S(=O)(=O)N3CCCCC3)ccc21 (stereo not drawn),-1.1,-1.0,80.7*,0.1,-4.1
COCCNC(=O)/C(C#N)=C/c1cn(CC(=O)NCc2ccco2)c2ccccc12,x,0.3,2.2,x,-7.4
Cc1cc(C)n(C(=O)c2ccc(NC(=O)C3CC3)cc2)n1,2.6,-1.5,93.3*,-3.3,-8.5
CCOC(=O)c1cc2sc(C)cc2n1C(C)C(=O)OCC (stereo not drawn),-0.4,-0.9,75.5*,0.3,-20.3
C=CCn1c(SCCOc2ccc(OC)cc2)nnc1C(C)NC(=O)Cc1ccc(OC)cc1 (stereo not drawn),6.0,0.8,x,-0.3,2.5
Cc1cccc(OCC(O)CN2CC3(C)CC2CC(C)(C)C3)c1 (stereo not drawn),3.6,1.4,-7.5,6.8*,3.2
CCOC(=O)c1c(C)[nH]c(C)c1C(=O)COc1ncnc2ccccc12,x,2.2,-6.7,x,-4.6
CC1(C)C=C(c2ccc(O)cc2)CC(C)(C)N1,0.8,20.0*,15.7,-0.2,13.9
Cc1nn(C(C)C(=O)NNC(=S)Nc2ccc(Cl)cc2)c(C)c1[N+](=O)[O-] (stereo not drawn),-22.8,-2.7,x,-0.1,-11.4
CCN(CC)c1ccc2c(C)c(CN3CCOCC3)c(=O)oc2c1,-0.7,4.2,-20.8,6.2*,7.4
COC(=O)C1=C(N)Oc2cc(N(C)C)ccc2C1c1ccccc1OC (stereo not drawn),0.5,1.1,59.7*,-0.1,2.0
Cc1ccc(S(C)(=O)=NS(=O)(=O)c2cccc3nsnc23)cc1 (stereo not drawn),x,-0.4,-13.9,x,-6.7
Cc1ccc(O)c(-c2cc(C(=O)NCc3ccc4c(c3)OCO4)[nH]n2)c1,-1.2,3.5,-3.0,-1.1,-16.2
Cc1ccc(OCCCCn2ccnc2)c(Cl)c1,-2.6,-0.9,-6.3,-3.1,-2.4
Cc1ccc2[nH]c(-c3ccccc3)cc(=O)c2c1,15.6,2.0,60.5*,1.1,25.1
O=C(O)C1C(c2ccccc2)C(C(=O)Oc2ccccc2)C1c1ccccc1 (stereo not drawn),-3.9,-0.5,x,-0.6,0.0
COc1ccc(Cl)cc1NC(=O)CNc1ccccc1N1CCOCC1,x,0.9,18.8,x,-1.6
COc1ccc(S(=O)(=O)N2CCCCC2)cc1NC(=O)CSc1nccn1C,x,1.1,-14.5,x,-1.1
Cc1ccc(NC(=O)COc2ccccc2C=O)cc1Cl,x,-0.7,4.8,x,-8.4
COc1cc(NC(=O)CCNS(=O)(=O)c2ccc3c(c2)CCC(=O)N3)cc(OC)c1,8.0,2.2,-2.2,-2.0,4.8
SMILES,GALR2 antag,S1P4 agonist,S1P3 antag,GALR2 agonist,S1P4 antag
Cc1cc(/C=c2/sc3nc4ccccc4n3c2=O)c(C)n1-c1ccccn1,-28.4,24.7*,x,0.6,-14.4
CC1Cc2ccccc2N1C(=O)C1CCCN(S(=O)(=O)c2cccc3cccnc23)C1 (stereo not drawn),-3.1,-0.5,81.7*,-1.2,-17.8
CC(C)C(C(=O)NCc1ccco1)N(C(=O)CNS(=O)(=O)c1ccc(Cl)cc1)C1CCCC1 (stereo not drawn),-0.5,11.3*,14.3,-0.7,8.3
CCOc1ccc(/C=N/N2C(=O)C(CC(=O)Nc3ccc(F)cc3F)SC2=NC)cc1OC (stereo not drawn),6.5,1.4,1.3,6.0*,0.7
O=C(CCn1c(=O)oc2ccccc21)Nc1ccccc1,-13.8,0.3,-2.4,7.9*,-12.9
CCOC(=O)CSC1=Nc2ccccc2C2=NC(CC(=O)NCc3ccc4c(c3)OCO4)C(=O)N12 (stereo not drawn),6.0,72.4*,3.7,-0.4,10.5
Nc1ccc(-c2nc3ccc(-c4nc5ccccc5o4)cc3[nH]2)cc1,8.4,1.2,18.7,6.4*,-5.1
Cn1nc(C(=O)NCc2ccc(F)cc2)c2ccccc2c1=O,10.1,-0.4,90.6*,-0.4,2.7
COc1ccc(S(=O)(=O)Nc2cccc(C(C)=O)c2)cc1Br,x,0.6,-17.8,x,-14.3
COc1ccc(C2=NOC(C(=O)Nc3ccc(C(C)=O)cc3)C2)cc1OC (stereo not drawn),11.4,1.0,-3.8,-1.2,1.4
Cc1ccc(N2C(=O)CC(Nc3ccc(Cl)c(S(=O)(=O)N(C)C)c3)C2=O)c(C)c1 (stereo not drawn),x,0.3,9.7,x,-2.7
C=CCN1CCN(C(c2ccc(Cl)cc2)c2nnnn2CCc2ccc(OC)c(OC)c2)CC1 (stereo not drawn),-2.7,1.8,103.6*,-0.6,-7.2
CCOC(=O)/C=c1\s/c(=C\c2ccc(C(F)(F)F)cc2)c(=O)n1CC(=O)NCc1ccco1,-4.7,0.6,2.4,-0.2,-18.7
Cc1cccc(NC(=O)Nc2ccc(C#N)cc2)n1,37.8*,0.7,25.5,-3.2,-8.1
Nc1nnc(CCS(=O)(=O)c2cc(Cl)ccc2Cl)s1,-5.8,0.6,76.7*,-0.3,-16.4
O=C(N/N=C/C=C/c1ccccc1)C(O)c1ccccc1 (stereo not drawn),30.1*,-1.1,x,-5.1,-9.0
O=C(CSc1nnc(-c2cccnc2)n1Cc1ccco1)N1c2ccccc2Sc2ccccc21,4.1,-1.8,91.2*,-0.4,1.2
COc1ccc(C(O)(C(=O)NNc2ccc(C)cc2)c2cccs2)cc1 (stereo not drawn),-2.5,-0.2,x,-1.4,-24.0
CC(C)(C)c1cc(C(F)(F)F)nc(SCCCNC(=O)c2ccco2)n1,-10.3,-0.2,58.7*,-0.6,-8.0
CC(C)(C)S(=O)(=O)c1cnc(N2CCOCC2)nc1N,x,3.7,-0.9,x,-3.5
O=S(=O)(c1cc(Cl)ccc1Cl)N1CCN(Cc2ccc3c(c2)OCO3)CC1,-5.8,-4.0,86.5*,-1.6,11.7
COC(=O)c1nnn(CC(=O)NC(=O)Nc2ccccc2)c1C(=O)OC,7.4,0.7,12.7,-1.2,-20.0
CCOc1ccc(C2C(C(=O)OC)=CN(CCOC)C=C2C(=O)OC)cc1,4.5,9.0,10.5,3.7,-27.3
CCOc1ccc(C(=O)CSCC(=O)O)cc1,x,1.1,-8.6,x,-2.8
O=C(NCc1cccnc1)NC1(c2ccccc2)CC1,-9.3,1.5,76.6*,-1.6,-17.6
O=C(CCC(=O)Nc1ccccc1)NNC(=O)CCc1ccccc1,x,-1.4,6.3,x,-12.7
CC1C(c2ccccc2)N(C)C(c2ccccc2)C(C)C1(O)C#Cc1ccccc1 (stereo not drawn),2.4,40.2*,4.2,0.5,-12.3
CN(c1ccccc1)S(=O)(=O)c1cccc(NC(=O)C2CC(=O)N(Cc3ccccc3)C2)c1 (stereo not drawn),x,0.3,-6.0,x,-0.7

# Screens from PubChem BioAssay.
